Results filed as inconclusive are left out. Where a call stands in place of a potency, no number is given. The source made the active and inactive calls. The call rests on the fitted dose curve.

The text below walks through data of PubChem BioAssay (Tox21).
Potency means the concentration at half of the fitted maximal effect.

For the experiment, the target named is Retinoic acid receptor RXR-alpha (Homo sapiens) (UniProt P19793). Description: qHTS assay to identify small molecule agonists of the RXR signaling pathway (AID 1159527). Further: nearly all actives have a fitted effect of over 35% in size. The following applies: HEK293T RXRa-UAS-bla, beta-lactamase ratio, 16 h; series mostly up to 76.8 µM. The text has this: U.S. Tox21 Program National Center for Advancing Translational Sciences [NCATS] NIH Chemical Genomics Center [NCGC] U.S. Environmental Protection Agency [EPA] National Institutes of Environmental Health Sciences [NIEHS] National Toxicology Program [NTP] U.S. Food and Drug Administration [FDA] Tox21 Assay Overview: The Retinoid X receptor (RXR), a nuclear hormone receptor expressed in liver, spleen, placenta, epidermis, central nervous system. These receptors are able to form homo and heterodimers with other nuclear receptors and due to this heterodimerizing ability, RXR functions as master regulators producing diverse physiological effects. Three subtypes of RXR exist; alpha, beta and gamma. Retinoid X receptor alpha (RXR-alpha) has potential roles in metabolic signaling pathways, skin alopecia, dermal cysts, cardiac development, insulin sensitization etc. Therefore screening environmental chemicals on RXR-alpha signaling can be used for the studies focused on such therapeutic applications. For quantification of RXR-alpha ligands signaling, GeneBLAzer RXR alpha-UAS-bla HEK 293T (Life Technologies, Carlsbad, CA) cells containing a beta-lactamase reporter-gene under control of Retinoid X receptor-alpha response element were used to screen Tox21 10K library.
Sequence of Retinoic acid receptor RXR-alpha (Homo sapiens) (P19793 whole entry, looked up): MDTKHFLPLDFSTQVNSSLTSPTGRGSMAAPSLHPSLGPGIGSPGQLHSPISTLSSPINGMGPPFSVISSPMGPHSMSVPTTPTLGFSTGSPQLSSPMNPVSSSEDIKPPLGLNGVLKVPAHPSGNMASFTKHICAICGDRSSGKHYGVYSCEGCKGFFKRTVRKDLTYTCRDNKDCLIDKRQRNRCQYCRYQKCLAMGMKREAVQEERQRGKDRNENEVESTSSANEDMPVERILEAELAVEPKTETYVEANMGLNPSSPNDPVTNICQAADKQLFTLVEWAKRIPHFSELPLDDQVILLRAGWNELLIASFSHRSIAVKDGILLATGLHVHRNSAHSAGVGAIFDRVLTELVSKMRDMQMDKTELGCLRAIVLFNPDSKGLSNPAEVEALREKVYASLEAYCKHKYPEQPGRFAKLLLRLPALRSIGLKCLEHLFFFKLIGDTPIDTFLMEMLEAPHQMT
Tox21 Assay Protocol Summary: RXR-alpha HEK 293T cells were dispensed at 2,000 cells/6 uL of assay medium containing 2% charcoal-stripped FBS using a Multidrop Combi (ThermoFisher Scientific, Waltham, MA) dispenser. The assay was performed in black wall/clear-bottom 1536-well plates (Greiner Bio-One North America Inc. Monroe, NC). 9-cis retinoic acid was used as a positive control in the agonist mode screen. After the assay plates were incubated at 37 C and 5% CO2 for 5 hr, 23 nL of compounds dissolved in DMSO, positive controls or DMSO only were transferred to the assay plate by a Pintool station (Kalypsys, San Diego, CA). The assay plates were incubated at 37 C and 5% CO2 for 16 hr. One uL of LiveBLAzer B/G FRET substrate (Life Technologies) was added using a Flying Reagent Dispenser (Aurora Discovery, San Diego, CA) and the plates were incubated at room temperature for 2 hr. Fluorescence intensity (405 nm excitation, 460/530 nm emission) was measured using an Envision plate reader (PerkinElmer, Shelton, CT).
In general terms: In qHTS, concentration-response curves come from the screen itself.
Turning to `Nc1nnc(-c2cccc(Cl)c2Cl)c(N)n1`, the Potency result was “inactive”. Still for that read-out and setting: in the case of `CCOC(=O)CC(=O)c1ccccc1` it was “inactive”; in that of `CC(=C(CCOC(=O)C(C)C)SSC(CCOC(=O)C(C)C)=C(C)N(C=O)Cc1cnc(C)nc1N)N(C=O)Cc1cnc(C)nc1N`, “inactive”.

As to `Cc1cc(C(C)(C)C)c(O)c(C)c1CC1=NCCN1`, the Potency entry is “inactive”. On the same count and under the same terms, in the case of `C[C@@H](O)[C@H]1C(=O)N2C(C(=O)O)=C(SCCN=CN)C[C@H]12` it was “inactive”; in that of `CC(C)C(=O)OCCc1ccccc1`, “inactive”.

In the case of `OC[C@H](Cc1cccc(O)c1)[C@H](CO)Cc1cccc(O)c1`, the Potency result was “inactive”.

As to `CC(CC=O)CCCC(C)(C)O` (stereo not given), the Potency entry is “inactive”. As for `CC1=C(C(=O)O)N2C(=O)[C@@H](NC(=O)[C@H](N)c3ccc(O)cc3)[C@H]2SC1`, the Potency result was “inactive”.

Regarding `Oc1cn2c(n1)Nc1ccc(Cl)c(Cl)c1C2`, the activation is 5.44% [at 15.8 µM] (inactive). Consider `CCCCCOC(=O)CCC`, for which the Potency entry was “inactive”. On the same count and under the same terms, the value for `CC(C)CCCC(C)(C)O` was “inactive”. Take `COC(=O)C1CC(=O)C(C(=O)OC)CC1=O` (stereo not given): the activation is 10.5% [at 6.98 µM] (inactive). As to `CC(C)C(=O)OCc1cccc(OC(=O)[C@@H]2N3C(=O)[C@@H](NC(=O)Cc4ccccc4)[C@H]3SC2(C)C)c1`, the Potency entry was “inactive”. Same read-out and setting: the value for `C=C1CC/C=C(\C)CC[C@@H]2[C@@H]1CC2(C)C` was “inactive”.

`CC(C)CC(=O)O`: the Potency was 10.7 µM (active). The same measure, in the same setting: in the case of `O=C(NCCN1CCOCC1)c1ccc(Cl)cc1` it was “inactive”. The same measure, in the same setting: in the case of `Nc1ccc2cc(S(=O)(=O)O)cc(O)c2c1` it was “inactive”. Consider `CCCOC(=O)C(C)O` (stereo not given), for which the Potency entry was “inactive”. Same read-out and setting: the value for `C=C(C)C(=O)OCC(C)(C)COC(=O)C(=C)C` was “inactive”; that for `Cc1[nH]cnc1-c1ccc(Cl)cc1` was “inactive”; that for `O=C(O)c1cc(Br)c(O)c(Br)c1` was “inactive”. Still for that read-out and setting: in the case of `CC(C)OC(=O)CCCCC(=O)OC(C)C` it was “inactive”. Still for that read-out and setting: in the case of `CC(=O)NCCCCCC(=O)O` it was “inactive”; in that of `CCN(CC)CC(=O)Nc1c(C)cccc1C`, “inactive”.

`O=C(CCN1CCN(CCO)CC1)N1c2ccccc2Sc2ccc(C(F)(F)F)cc21`: the Potency result was “inactive”. Same read-out and setting: in the case of `CCCCCCOC(=O)CC` it was “inactive”. On the same count and under the same terms, in the case of `Cc1cc(NC(=O)C2=C(O)c3ccccc3S(=O)(=O)N2C)no1` it was “inactive”; in that of `C=C(C)C(=O)OCCNC(C)(C)C`, “inactive”; in that of `Cc1ccsc1/C=C/C1=NCCCN1C`, “inactive”. Still for that read-out and setting: the value for `O=C(O)CCSSCCC(=O)O` was “inactive”. Take `CC(C)=CCOC(=O)c1ccccc1`: the Potency entry is “inactive”.

With `CC(=O)Nc1ccc(S(=O)(=O)Nc2ccc([N+](=O)[O-])cc2)cc1`, the Potency entry is “inactive”. Turning to `CCOC(=O)c1ncn2c1CN(C)C(=O)c1cc(F)ccc1-2`, the Potency entry was “inactive”. On the same count and under the same terms, the value for `CCCCOCCOC(=O)COc1nc(Cl)c(Cl)cc1Cl` was “inactive”; that for `O=C1CCCC(=O)O1` was “inactive”; that for `COc1cc(C(=S)N2CCOCC2)cc(OC)c1OC` was “inactive”. Same read-out and setting: in the case of `Cc1ccc2ccc(Cl)cc2n1` it was “inactive”. On the same count and under the same terms, in the case of `CCN1CCc2nc(N)oc2CC1` it was “inactive”; in that of `CC(=O)/C=C/C1C(C)=CCC(C)C1(C)C` (stereo not given), “inactive”.
